This is an account of results in ChEMBL document CHEMBL4513216, “Probing the Open Global Health Chemical Diversity Library for Multistage-Active Starting Points for Next-Generation Antimalarials” (ACS Infect Dis, 2020).

Among all 68,000 compounds or so, about 2,700 (4%) showed an effect of 50% or more. What follows is part of a selection rich in strong results, with near analogues and random picks from the rest.

The assay concerns Plasmodium berghei. The assay is described as follows: Screen against P. berghei liver stage (PbLuc), transformed with Luciferase, at 2uM. Particulars: tested at 2 uM. The assay is classed as functional, HepG2.
Take `CC(C)c1nnc2n1CCN(Cc1csc(-c3cnn(C)c3)n1)C2`: the INHIBITION came to 47.25%.

For the molecule `NC(=O)c1ccc(N2CCN(Cc3c(Cl)cncc3Cl)CC2)nc1`, the INHIBITION is listed as -20.93%.

For the molecule `CCN1C(=O)C(C#N)=C(C)/C(=C/C2=Cc3ccccc3OC2)C1=O`, the INHIBITION is on record as 45.67%.

For `Cc1cccnc1CC(C)Nc1nc(N)nc2c1CCNC2` (configuration not stated), the INHIBITION is on record as 22.63%.

Take `Cc1ccsc1-c1nccn1CCS(C)(=O)=O`: the INHIBITION is 38.1%.

Turning to `CCOC1CCN(CC(=O)Nc2oc(C)c3c(C)n[nH]c(=O)c23)CC1`, the INHIBITION turned out to be 52.52%.

Regarding `COc1c(CNC2CCN(C(=O)C(C)C)CC2)c(C(C)C)nn1C`, the INHIBITION is reported as 11.2%.

For `CCc1ccc(CC)c(NCc2cnc(N3CCOCC3)nc2)c1`, the INHIBITION was -64.63%.

Regarding `CC(C)(CO)NCc1nn(Cc2ccccc2)nc1-c1ccccc1`, the INHIBITION came out at -34.52%.

Regarding `CCOc1ccccc1OC1CCN(C(=O)c2cc[nH]n2)CC1`, the INHIBITION turned out to be 7.54%.

Take `CC1(C)O[C@@](C)([C@H]2CC3(CCN(c4cnccn4)CC3)CO2)CC[C@@H]1O`: the INHIBITION is on record as 4.19%.

Regarding `CC(Cn1cccn1)NCc1nc(-c2ccc3c(c2)OCO3)no1` (configuration not stated), the INHIBITION was -35.26%.

For `CCc1nnc(C(C)N2CCN(CCC(C)(C)C)CC2)o1` (configuration not stated), the INHIBITION is 38.97%.

`Cc1ccc(C(C)NC(=O)N2CCCN(CC(F)F)CC2)s1` (configuration not stated): the INHIBITION is reported as 9.27%.

Regarding `CCOCCN1CCn2c(C)nnc2C1`, the INHIBITION worked out at 58.53%.

As for `NC(=O)C(NC(=O)COC1CCCC1)c1ccccc1` (configuration not stated), the INHIBITION came to -6.27%.

Take `CCn1c(CN2CCCC2)nnc1C1CCN(Cc2ccncc2)CC1`: the INHIBITION worked out at 54.41%.

On to `CCN1C(=O)CCCC12CCCN(C(=O)c1ccoc1C)C2` (configuration not stated), for which the INHIBITION is given as 50.17%.

Consider `Cc1nnsc1C(=O)NCc1nn(C)c2c1COCC2`, for which the INHIBITION was found to be -1.74%.

Consider `COc1ccccc1N1CCN(C(=O)c2ccnc(N(C)C)c2)CC1`, for which the INHIBITION was determined as 56.78%.

Regarding `CCC(C)(C)C(=O)Nc1ccc2ccn(CC(=O)NC)c2c1`, the INHIBITION stood at 24.51%.

Turning to `O=C1NC2(CCN(CC3CC3)CC2)CC1c1ccccc1` (configuration not stated), the INHIBITION is 11.18%.

Take `COCCN(CCOC)c1ncccc1I`: the INHIBITION is given as 38.1%.

As for `CCn1c(N)nc2cc(C(=O)N3CCC(N4CCCC4)CC3)cnc21`, the INHIBITION worked out at -12.08%.

For `CCOc1ccc(C(F)(F)F)cc1NC(=O)NCc1noc(C)n1`, the INHIBITION is -40.82%.

With `O=C(c1ccc(O)nc1)N1CCc2ccc(O)cc2C1`, the INHIBITION was found to be 55.39%.

With `CNC(=O)c1sccc1S(=O)(=O)Nc1ccc(C)cc1`, the INHIBITION was 52.36%.

`Cc1nc(CNC(C)c2cccc(N3CCCC3=O)c2)cs1` (configuration not stated): the INHIBITION amounted to 65.57%.

As to `FC(F)Oc1ccc(NCc2nc(C3CC3)no2)c(OC(F)F)c1`, the INHIBITION was -35.14%.

Turning to `CCOc1ccccc1Nc1nc2c(C)nn(C)c2c(=O)n1C`, the INHIBITION came to -51.9%.

With `NC(=O)C(Cc1ccccc1)NS(=O)(=O)Cc1ccccc1F` (configuration not stated), the INHIBITION is reported as 53.13%.

Take `C[C@H](O)CNc1cc(-c2ccccc2)ncn1`: the INHIBITION is 59.56%.

On to `Cc1nc(CN2CCCC(N(C)Cc3nc(CC(C)C)no3)C2)no1` (configuration not stated), for which the INHIBITION is listed as 23.86%.

Consider `Cc1nc(CN(C)C2CCN(CC3CCC3)C2)no1` (configuration not stated), for which the INHIBITION was 15.28%.

As for `CN1[C@@H](CCC(=O)NCc2ccc(F)cc2)CNC(=O)[C@H]2NCC[C@H]21`, the INHIBITION was 4%.

As to `CC(C)CNC(=O)c1cccc(CN2CCc3c(ncn3C)C2)c1`, the INHIBITION is 21.43%.

Regarding `CCc1nc2ccccc2c(=O)n1CC1(O)CCN(CC(=O)OC)CC1`, the INHIBITION was found to be 28.64%.

As for `Cc1cccc(COc2ccc(C(C)NS(N)(=O)=O)cc2)c1` (configuration not stated), the INHIBITION is 9.42%.

On to `COC(=O)[C@H]1CN(C(C)=O)CCN1C(C)=O`, for which the INHIBITION is reported as 56.21%.

As to `CC(O)(CN1CCN(CCO)CC1)c1cccc(C(F)(F)F)c1` (configuration not stated), the INHIBITION is on record as -27.62%.

As to `C[C@@H]1CN(C(=O)c2cnc(C3CC3)nc2)CC[C@@]1(O)C1CCOCC1`, the INHIBITION came out at 11.63%.

Take `Cc1c(C(=O)N[C@@H]2CC[C@@H](N3CCCC3)[C@@H]2O)[nH]c2ccc(F)cc12`: the INHIBITION is 30.96%.

With `Cc1ccc(S(=O)(=O)N2CCOCC2C(N)=O)c(F)c1` (configuration not stated), the INHIBITION is given as 14.17%.

Regarding `O=C(Nc1cc(F)ccc1OCC1CCCO1)c1ccoc1` (configuration not stated), the INHIBITION turned out to be -27.04%.

In the case of `O=C(C1CCOCC1)N1CCc2ncc(CN3CCCCC3)n2CC1`, the INHIBITION was found to be 41.28%.

On to `Cn1ncc2c(=O)[nH]c(CN3CCCC3CC3CCCCC3)nc21` (configuration not stated), for which the INHIBITION is -5.15%.

Consider `CCN(Cc1cccc(Cl)c1)Cc1ncc(C(C)(C)C)o1`, for which the INHIBITION was 81.59%.

On to `O=C(NCCCO)c1nnsc1-c1ccc(Cl)cc1`, for which the INHIBITION was 34.52%.

Turning to `CCn1c(CC2CCN(C(=O)C3CCOC3)CC2)nn(C)c1=O` (configuration not stated), the INHIBITION is reported as -47.18%.

`CNc1nc(C)cc(NC2CCCN(C3Cc4ccccc4C3)C2)n1` (configuration not stated): the INHIBITION came to 58.03%.

For `O=C(NC1CC1)c1cc(NC(=O)N2CCOCC2)ccc1Cl`, the INHIBITION is 64.9%.

On to `c1ccc(-c2nc(CN3CCCC(Cn4cncn4)C3)cs2)cc1` (configuration not stated), for which the INHIBITION was determined as -37.28%.

On to `CC(=O)NCCNC(=O)c1cnc2c(c1)nc(-c1ccccc1Cl)n2C`, for which the INHIBITION worked out at -5.51%.

With `Cn1ccnc1SCCNC1CCN(c2ncccn2)CC1`, the INHIBITION is 50.98%.

Regarding `O=c1[nH]c(NCCO)nc2c1C1(CCCC1)Cc1ccccc1-2`, the INHIBITION is reported as -29.21%.

On to `COC(=O)CCNC(=O)c1ccc(OCc2ccccc2)nc1`, for which the INHIBITION is recorded as -45.68%.

Consider `COc1cccc(OCC(=O)N(C)c2cccnc2N(C)C)c1`, for which the INHIBITION came out at -3.66%.

Regarding `O=C(CCn1cncn1)N1C[C@@H]2CC[C@H]1CN(Cc1cccnc1)C2`, the INHIBITION worked out at 44.37%.

Turning to `COCCN(C)Cc1cc(Cl)ccc1OCC(O)CN1CCCCCC1` (configuration not stated), the INHIBITION is reported as -55.56%.

Regarding `Cc1nnc(SCCC(=O)N(C)Cc2ccc(F)cc2Cl)[nH]1`, the INHIBITION is 52.98%.

Consider `CN1CCN(C(=O)c2cnsn2)c2ccc(F)cc21`, for which the INHIBITION is 36.24%.

As for `CCOC(=O)CNC(=O)N1CCOC(CCc2ccccc2)C1` (configuration not stated), the INHIBITION amounted to -18.39%.

As to `CC(=O)N[C@@H]1CN(C2CCN(c3cccc(Cl)c3)CC2)C[C@H]1C(C)C`, the INHIBITION is 21.97%.

`CC(C)c1nnc2n1CCN(Cc1nc(-c3ccoc3)no1)C2`: the INHIBITION is 7.01%.

Regarding `Cc1ccc(C2CCCCCN2CCCS(C)(=O)=O)o1` (configuration not stated), the INHIBITION is reported as 38.67%.

In the case of `CC1CCC(NC(=O)Nc2ccc(CC(=O)N(C)C)cc2)CC1` (configuration not stated), the INHIBITION is recorded as 35.5%.

`CCc1cc(NCC(O)CN2CCCCC2)n2ncnc2n1` (configuration not stated): the INHIBITION worked out at 16.01%.

Take `O=C(CCc1ccsc1)Nc1ccnn1C1CCS(=O)(=O)C1` (configuration not stated): the INHIBITION was found to be -38.89%.

For the molecule `Cn1c(=O)oc2ccc(Nc3ncc(C#N)cc3Cl)cc21`, the INHIBITION is recorded as -4.24%.

On to `COc1cc(CN(C)C(=O)Cc2c(C)nn(C)c2C)ccc1OC(F)F`, for which the INHIBITION came to -51.9%.

Consider `CCN(C)C[C@@H]1CN(Cc2cnc3c(S(C)(=O)=O)cnn3c2)C[C@@H]1CO`, for which the INHIBITION is reported as 10.91%.

As to `CS(=O)(=O)c1cccc(S(=O)(=O)NC(=O)CCC2CCCCC2)c1`, the INHIBITION was -10.29%.

With `CCCn1nc2c(cc1=O)CN(Cc1cc(C)on1)CC2`, the INHIBITION is -1.79%.

`CCc1c(C)nc2cc(C3CCN(Cc4cccc(F)c4)C3)nn2c1O` (configuration not stated): the INHIBITION was 65.74%.

For `Cc1nccn1-c1ccccc1CNC(=O)c1cn(CCN)nn1`, the INHIBITION is -27.6%.

For `NC(CC1CCCC1)c1ccccc1` (configuration not stated), the INHIBITION is recorded as 10.24%.

Take `COCC(=O)N1CCC2(CC1)C(=O)N(Cc1cccnc1)CCN2C`: the INHIBITION was 33.3%.
